PubChem BioAssay (NCATS)
Values joined by “and” are separate entries in the source; they are usually repeats but may differ in a detail not shown here. Equal entries are not always repeated. Records with an inconclusive call do not appear. Active and inactive are the calls of the source. Unless noted, calls follow the shape of the dose curve; as a rule, active = well fitted curve in the direction sought with a large enough effect; inconclusive = small, poorly fitted or top-dose-only effect, or another doubt; inactive = no such curve, though single readings can be large; an effect the other way counts as inactive or inconclusive.

How the values were obtained:
[1] = AP1 Signaling Pathway (AID 357; active = well fitted curve in either direction with a large enough effect, not every such curve was filed as active; also: % is scaled to controls: 0 for no effect and ±100 for the full control effect); conditions: ME-180 AP-1-bla reporter, EGF-induced, beta-lactamase ratio, 5 h
Method in brief: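 AP-1-bla ME-180 cells with beta-lactamase reporter under AP-1 response element, stimulated with EC50 EGF; compounds titrated, 5 hours at 37 degrees Celsius. CCF4 read at 460/530 nm ratio; positive and negative modulators judged by AC50.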

[2] = NFAT Signaling Pathway (AID 444; active = well fitted curve in either direction with a large enough effect, not every such curve was filed as active;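 also: carbachol stimulus at about its EC50 of 1 µM final; % is scaled to controls: 0 for no effect and ±100 for the full control effect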); conditions: Jurkat NFAT-bla M1, carbachol, beta-lactamase ratio, 5 h
Method in brief: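 Jurkat cells with NFAT-driven β-lactamase reporter and co-expressed M1 receptor, stimulated with carbachol (final 1 uM, ~EC50), compound titration, 5 h at 37 °C. CCF4 loaded 1 h at RT; 460/530 nm ratio gave %activity and AC50.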

[3] = Stat Signaling Pathway (AID 446; active = well fitted curve in either direction with a large enough effect, not every such curve was filed as active;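 also: ME-180 cervical cancer cells given 40 pM IL-6 alongside compound; SIE-controlled beta-lactamase reporter measured as 460/530 nm FRET emission ratio; % is scaled to controls: 0 for no effect and ±100 for the full control effect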); conditions: ME-180 SIE beta-lactamase reporter, IL-6 stimulated, 5 h
Method in brief: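 ME-180 SIE-bla cells; overnight plating; cpd + IL-6 40 pM, 5 h, 37 C; LiveBLAzer 2.5 h RT; 460/530 nm emission ratio. Normalized to 300 pM IL-6 and 125 nM JAK inhibitor controls.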

[4] = biological target: Glucocorticoid receptor (Homo sapiens) (UniProt P04150); test: GR-GFP Redistribution (AID 450;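 active = compounds whose dose series gives a full or clear partial fitted curve of increased nuclear translocation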; also: potency is read from the fitted curve at half-maximal effect); conditions: U2OS GR-GFP nuclear translocation, laser cytometry, 2 h
[5] = biological target: Glucocorticoid receptor (Homo sapiens) (UniProt P04150); test: GR-EFC Redistribution (AID 451; calls by dose curve; also: potency is read from the fitted curve at half-maximal effect); conditions: CHO-K1 GR-EFC translocation, beta-gal luminescence, 2 h
Method in brief: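 CHO-K1 cells expressing nuclear EA and GR-ED fragments of b-gal; compounds titrated up to 46 uM final, 2 h at 37 C. GR nuclear translocation read as complemented b-gal luminescence after 1 h RT detection.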

[6] = biological target: Mitogen-activated protein kinase 10 (Mus musculus) (UniProt Q61831); test: JNK3 AlphaScreen Assay (AID 530; active = well fitted curve in either direction with a large enough effect, not every such curve was filed as active;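 also: kinase came from lysate of stimulated human HepG2 cells; signal reports phosphorylation of biotinylated GST-cJun 1-79 at Ser73 with 10 µM ATP; % is scaled to controls: 0 for no effect and ±100 for the full control effect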); conditions: JNK3 lysate, c-Jun phosphorylation; series mostly up to 57.1 µM
Method in brief: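 qHTS format: compounds tested as titrations against IL-1beta/TNF-alpha-activated HepG2 lysate JNK3 with biotin-GST-cJun substrate and 10 uM ATP at room temperature. Loss of anti-phospho-cJun AlphaScreen signal indicates inhibition.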

[7] = biological target: 3',5'-cyclic-AMP phosphodiesterase 4B (Homo sapiens) (UniProt Q07343); test: qHTS Assay for Inhibitors of PDE-IV (AID 607; active = well fitted activation curve with a large enough effect in the main read-out, with a control signal flat, not every such curve was filed as active; also: % of control where 0% means no effect); conditions: HEK293 ACTOne CNG channel cells, membrane potential fluorescence; series mostly up to 22.9 µM
Method in brief: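 ACTOne HEK293 cells carry a modified cAMP-gated CNG channel and express endogenous PDE4; plated 1000 cells/well, compounds up to 22.9 uM final. Membrane-potential dye fluorescence (ex 535/em 590) was read; parental cells received 10 uM forskolin + 100 uM RO 20-1724.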

[8] = qHTS Assay for Identification of Small Molecule Agonists for Thrombopoietin (TPO) Signaling Pathway (AID 917); conditions: TPO signaling pathway reporter cells, agonist qHTS; series mostly up to 38.5 µM; also: % is scaled to controls: 0 for no effect and ±100 for the full control effect
Method in brief: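 Activators of TPO signaling were sought in murine Ba/F3 cells transfected with the human receptor, using a luciferase gene driven by the Glycoprotein IIb promoter; 24-hr compound exposure at 37 C alongside 26 pM TPO, in IL-3-free medium.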

[9] = biological target: Muscarinic acetylcholine receptor M1 (Rattus norvegicus) (UniProt P08482); test: qHTS Assay for Antagonists of Acetylcholine Muscarinic M1 Receptor: Kinetic Measurement of Intracellular Calcium Response (AID 943); conditions: M1-expressing cells, kinetic intracellular calcium fluorescence; series mostly up to 35.3 µM;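 also: Fluo-4 calcium signal as peak divided by basal fluorescence over 4 min; nearly all actives have a fitted effect of over 75% in size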
Method in brief: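 Intracellular calcium flux, recorded with Fluo-4 in a kinetic plate reader, served as signal; the response to carbachol at EC80 (100 nM final) was taken as maximal over minimal fluorescence after a 10 min compound pre-incubation in rat M1-CHO cells.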

[10] = biological target: Muscarinic acetylcholine receptor M1 (Rattus norvegicus) (UniProt P08482); test: qHTS Assay for Antagonists of Acetylcholine Muscarinic M1 Receptor: Measurement of IP-One Response (AID 944); conditions: CHO-M1 cells, IP-One HTRF, antagonist mode; series mostly up to 46.1 µM; also: nearly all actives have a fitted effect of over 75% in size
Method in brief: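 Steps: plate transfected CHO-M1 cells overnight; add test compound, 10 min; add carbachol (200 nM, EC80) in stimulation buffer with LiCl; incubate 30 min; add labelled IP1 tracer and anti-IP1 antibody in lysis buffer; read HTRF after 10 min.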

[11] = biological target: Pyruvate kinase (Leishmania mexicana) (UniProt Q27686); test: qHTS Validation Assay for Inhibitors of Leishmania Mexicana Pyruvate Kinase (AID 945);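 also: 0% = DMSO only neutral control wells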; conditions: purified L. mexicana pyruvate kinase, enzyme activity, E451W mutant enzyme; series mostly up to 57.5 µM
Method in brief: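 Pyruvate kinase activity of E451W LmPYK (0.2 nM) was followed as ATP output after 1 h at room temperature with 0.5 mM PEP and 0.1 mM ADP, detected by PKLight luminescence.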

[12] = biological target: Pyruvate kinase PKM (Homo sapiens) (UniProt P14618); test: qHTS Assay for Activators of Human Muscle Pyruvate Kinase (AID 954; active = well fitted curve in the direction sought with a large enough effect, not every such curve was filed as active;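 also: 0% = uninhibited enzyme and -100% = no enzyme or full thiadiazolimine inhibition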); conditions: purified human muscle pyruvate kinase, luciferase-coupled luminescence, 1 h; series mostly up to 57.5 µM
Method in brief: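 Luminescence from a luciferase ATP-detection/stop reagent reported PKM2 activity. Reactions contained 0.1 nM purified human enzyme, 0.5 mM PEP, 0.1 mM ADP and 7 mM MgCl2 at pH 7.2, run 1 h at RT.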

[13] = biological target: Alpha-galactosidase A (Homo sapiens) (UniProt P06280); test: Counterscreen for Glucocerebrosidase Inhibitors: qHTS Assay for Human alpha-Galactosidase at pH 4.5 (AID 992); conditions: purified enzyme, fluorogenic substrate; series mostly up to 76.9 µM; also: 0% is about no effect
Method in brief: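 Enzyme at 2 nM final was combined with compound (0.7 nM to 77 uM) and 80 uM 4-methylumbelliferyl alpha-D-galactopyranoside in 50 mM citric acid, 0.005% Tween-20, pH 4.5. After 20 min at room temperature, fluorescence was read (Ex 365/Em 440 nm); AC50 came from Hill fits.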

[14] = biological target: alpha-glucosidase (Oryza sativa, rice) (UniProt Q653V4); test: Counterscreen for Glucocerebrosidase Inhibitors: qHTS Assay for Rice alpha-Glucosidase at pH 5.0 (AID 997); conditions: rice alpha-glucosidase enzyme activity; series mostly up to 76.9 µM;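 also: 0% = full activity with enzyme and -100% = basal without enzyme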
Method in brief: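 Rice alpha-glucosidase (4 nM final) with 400 uM 4-methylumbelliferyl-alpha-D-glucopyranoside in citrate buffer pH 5.0, 20 min at room temperature, stopped at pH 10; fluorescence 365/440 nm, compounds 0.7 nM–77 uM, AC50 from Hill fits.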

[15] = biological target: ATP-dependent 6-phosphofructokinase (Trypanosoma brucei brucei) (UniProt O15648); test: qHTS Assay to Find Inhibitors of T. brucei phosphofructokinase: hit validation (AID 492961); also: % is scaled to controls: 0 for no effect and ±100 for the full control effect; conditions: T. brucei PFK, ADP-Glo luminescence; series mostly up to 51.4 µM
Method in brief: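 Luminescence from ADP-Glo reports ADP generated as T. brucei PFK (1.25 nM) phosphorylates 0.5 mM fructose-6-phosphate using 0.1 mM ATP. Reactions ran 45 min at room temperature, pH 8.0.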

[16] = biological target: Ubiquitin carboxyl-terminal hydrolase 1 (Homo sapiens) (UniProt O94782); test: Inhibitors of USP1/UAF1: Pilot qHTS (AID 504865); conditions: purified USP1/UAF1, Ub-rhodamine cleavage fluorescence; series mostly up to 114 µM;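 also: rhodamine fluorescence freed from ubiquitin-rhodamine substrate followed over time; top concentration of the series differs between compounds; % is scaled to controls: 0 for no effect and ±100 for the full control effect; nearly all actives have a fitted effect of over 35% in size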
Method in brief: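 1nM USP1/UAF1 + cpd, 15 min RT; start w/ Ub-Rho 150nM final; kinetic FL 480/540 nm, 6 reads q60 s. Buffer 50mM HEPES pH 7.8, 0.5mM EDTA, 1mM TCEP, 0.01% Tween-20, 0.1 mg/ml BSA.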

[17] = biological target: Luciferin 4-monooxygenase (Photinus pyralis) (UniProt P08659); test: Biochemical firefly luciferase enzyme assay for NPC (AID 624030);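 also: purified P. pyralis luciferase at 10 nM with luciferin and ATP substrate; 0% = DMSO and -100% = full luciferase inhibition by PTC124 control; nearly all actives have a fitted effect of over 70% in size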; conditions: purified P. pyralis luciferase, luminescence, 5 min; series mostly up to 58.6 µM
Method in brief: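 Purified P. pyralis luciferase at 10 nM in 50 mM Tris Acetate (final), luminescence read within 5 minutes of enzyme addition to compounds. Activity normalised to PTC124 versus DMSO; concentration-response curves classed by r2, magnitude and activity.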

[18] = S16 Schwann cell viability assay (CellTiter-Glo assay) (AID 624031); conditions: S16 rat Schwann cells viability, 24 h; series mostly up to 57.5 µM;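 also: native untransfected S16 rat Schwann cells; cellular ATP luminescence as a viability measure; plate controls were DMSO-treated cells for no effect and cell-free wells for full effect; nearly all actives have a fitted effect of over 70% in size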
Method in brief: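 Concentration-effect curves come from CellTiter-Glo luminescence of S16 rat Schwann cells after 24 h compound exposure. Each reading was normalized to DMSO wells (0%) and wells without cells, and curves were ranked by r2 and response magnitude.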

[19] = S16 Schwann cell PMP22 intronic element firefly luciferase assay (AID 624032); conditions: S16 rat Schwann cells, PMP22 element FLuc, 24 h; series mostly up to 57.5 µM;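 also: plate controls were DMSO for no effect and PTC124 positive control mean for full effect; nearly all actives have a fitted effect of over 30% in size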
Method in brief: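 Rat S16 Schwann cells stably carrying firefly luciferase driven by a PMP22 intronic element, in 10% FBS, treated 24 h at 37 C. ONE-Glo luminescence normalized to PTC124 control and DMSO (0%); curves classed by r2, magnitude and activity.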

[20] = S16 Schwann cell PMP22 intronic element beta-lactamase assay (AID 624044; calls by dose curve;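 also: 0% = DMSO and -100% = potassium clavulanate positive control; nearly all actives have a fitted effect of over 15% in size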); conditions: S16 rat Schwann cells, PMP22 element beta-lactamase FRET, 24 h; series mostly up to 38.3 µM
Method in brief: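 Rat S16 Schwann cells with beta-Lac driven by a PMP22 intronic element, compound-treated 24 h at 37 °C. LiveBLAzer FRET B/G read: 460 nm normalized to potassium clavulanate vs DMSO; 535 nm FRET as viability; concentration-effect curves classified.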

3D7 = test: qHTS profiling for inhibitors of Plasmodium falciparum proliferation (AID 504749);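 also: 0% = DMSO vehicle and full inhibition = artemisinin control; nearly all actives have a fitted effect of over 60% in size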; conditions: P. falciparum in erythrocytes, SYBR Green DNA, 72 h; series mostly up to 28.7 µM
Method in brief: (§1)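 Readout was DNA-dye fluorescence from lysed cultures, ex 485/em 535 nm. Parasitized red cells had grown 72 h with compound; data scaled between 0.29 uM artemisinin and DMSO wells and corrected using vehicle-only plates.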

7G8 = test: as above; conditions: P. falciparum in erythrocytes, SYBR Green DNA, 72 h; series mostly up to 28.7 µM
Method in brief: as §1

AA1029 = test: as above; conditions: P. falciparum in erythrocytes, SYBR Green DNA, 72 h; series mostly up to 28.7 µM
Method in brief: as §1

AS120 = test: as above; conditions: P. falciparum in erythrocytes, SYBR Green DNA, 72 h; series mostly up to 28.7 µM
Method in brief: as §1

ATS189 = test: as above; conditions: P. falciparum in erythrocytes, SYBR Green DNA, 72 h; series mostly up to 28.7 µM
Method in brief: as §1

ATS95 = test: as above; conditions: P. falciparum in erythrocytes, SYBR Green DNA, 72 h; series mostly up to 28.7 µM
Method in brief: as §1

C2A = test: as above; conditions: P. falciparum in erythrocytes, SYBR Green DNA, 72 h; series mostly up to 28.7 µM
Method in brief: as §1

CP185 = test: as above; conditions: P. falciparum in erythrocytes, SYBR Green DNA, 72 h; series mostly up to 28.7 µM
Method in brief: as §1

CP191 = test: as above; conditions: P. falciparum in erythrocytes, SYBR Green DNA, 72 h; series mostly up to 28.7 µM
Method in brief: as §1

CP192 = test: as above; conditions: P. falciparum in erythrocytes, SYBR Green DNA, 72 h; series mostly up to 28.7 µM
Method in brief: as §1

CP194 = test: as above; conditions: P. falciparum in erythrocytes, SYBR Green DNA, 72 h; series mostly up to 28.7 µM
Method in brief: as §1

CP201 = test: as above; conditions: P. falciparum in erythrocytes, SYBR Green DNA, 72 h; series mostly up to 28.7 µM
Method in brief: as §1

CP203 = test: as above; conditions: P. falciparum in erythrocytes, SYBR Green DNA, 72 h; series mostly up to 28.7 µM
Method in brief: as §1

CP211 = test: as above; conditions: P. falciparum in erythrocytes, SYBR Green DNA, 72 h; series mostly up to 28.7 µM
Method in brief: as §1

CP215 = test: as above; conditions: P. falciparum in erythrocytes, SYBR Green DNA, 72 h; series mostly up to 28.7 µM
Method in brief: as §1

CP217 = test: as above; conditions: P. falciparum in erythrocytes, SYBR Green DNA, 72 h; series mostly up to 28.7 µM
Method in brief: as §1

CP237 = test: as above; conditions: P. falciparum in erythrocytes, SYBR Green DNA, 72 h; series mostly up to 28.7 µM
Method in brief: as §1

CP238 = test: as above; conditions: P. falciparum in erythrocytes, SYBR Green DNA, 72 h; series mostly up to 28.7 µM
Method in brief: as §1

Chain of Glucocorticoid receptor (Homo sapiens) (P04150 whole entry, looked up, the tested form may be a part): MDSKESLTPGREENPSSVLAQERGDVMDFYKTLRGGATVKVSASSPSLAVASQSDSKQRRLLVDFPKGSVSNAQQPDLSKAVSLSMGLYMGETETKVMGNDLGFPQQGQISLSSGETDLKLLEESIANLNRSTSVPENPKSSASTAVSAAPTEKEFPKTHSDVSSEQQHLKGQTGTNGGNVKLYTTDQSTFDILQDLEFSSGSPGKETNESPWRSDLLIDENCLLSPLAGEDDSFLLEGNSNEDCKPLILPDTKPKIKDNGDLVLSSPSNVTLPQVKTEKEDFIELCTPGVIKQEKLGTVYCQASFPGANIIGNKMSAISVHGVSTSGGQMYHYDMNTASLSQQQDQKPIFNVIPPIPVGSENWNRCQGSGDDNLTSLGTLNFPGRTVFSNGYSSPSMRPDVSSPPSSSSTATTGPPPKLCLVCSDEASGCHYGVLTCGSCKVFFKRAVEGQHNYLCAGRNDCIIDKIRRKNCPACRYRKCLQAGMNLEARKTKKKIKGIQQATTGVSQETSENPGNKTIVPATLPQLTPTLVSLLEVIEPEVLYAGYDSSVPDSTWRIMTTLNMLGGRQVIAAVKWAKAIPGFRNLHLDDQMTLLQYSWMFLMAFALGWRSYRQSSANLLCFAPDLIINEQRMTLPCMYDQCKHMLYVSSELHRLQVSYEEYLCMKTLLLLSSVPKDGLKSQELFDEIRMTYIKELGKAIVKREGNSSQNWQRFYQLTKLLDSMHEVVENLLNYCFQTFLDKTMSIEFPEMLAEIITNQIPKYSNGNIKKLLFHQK
Chain of 3',5'-cyclic-AMP phosphodiesterase 4B (Homo sapiens) (Q07343 whole entry, looked up): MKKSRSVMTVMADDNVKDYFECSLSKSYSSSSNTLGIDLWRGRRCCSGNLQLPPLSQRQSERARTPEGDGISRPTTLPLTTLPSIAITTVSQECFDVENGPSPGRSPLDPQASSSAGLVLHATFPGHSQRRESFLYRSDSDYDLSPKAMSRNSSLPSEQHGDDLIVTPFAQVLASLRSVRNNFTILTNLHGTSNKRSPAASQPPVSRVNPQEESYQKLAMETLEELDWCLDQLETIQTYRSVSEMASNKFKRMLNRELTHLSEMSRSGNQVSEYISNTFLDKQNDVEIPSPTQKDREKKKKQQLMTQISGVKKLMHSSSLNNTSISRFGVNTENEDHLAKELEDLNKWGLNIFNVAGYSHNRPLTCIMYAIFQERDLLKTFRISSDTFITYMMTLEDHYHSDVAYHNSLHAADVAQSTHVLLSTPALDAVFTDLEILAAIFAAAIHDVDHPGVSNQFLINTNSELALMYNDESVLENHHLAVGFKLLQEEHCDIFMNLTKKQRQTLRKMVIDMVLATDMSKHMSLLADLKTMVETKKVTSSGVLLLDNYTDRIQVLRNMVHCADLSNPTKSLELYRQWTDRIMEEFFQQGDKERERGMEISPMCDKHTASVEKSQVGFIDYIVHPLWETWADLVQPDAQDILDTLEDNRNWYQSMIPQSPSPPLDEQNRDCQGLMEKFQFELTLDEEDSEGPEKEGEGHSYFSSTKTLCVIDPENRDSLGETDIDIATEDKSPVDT
Chain of Muscarinic acetylcholine receptor M1 (Rattus norvegicus) (P08482 whole entry, looked up): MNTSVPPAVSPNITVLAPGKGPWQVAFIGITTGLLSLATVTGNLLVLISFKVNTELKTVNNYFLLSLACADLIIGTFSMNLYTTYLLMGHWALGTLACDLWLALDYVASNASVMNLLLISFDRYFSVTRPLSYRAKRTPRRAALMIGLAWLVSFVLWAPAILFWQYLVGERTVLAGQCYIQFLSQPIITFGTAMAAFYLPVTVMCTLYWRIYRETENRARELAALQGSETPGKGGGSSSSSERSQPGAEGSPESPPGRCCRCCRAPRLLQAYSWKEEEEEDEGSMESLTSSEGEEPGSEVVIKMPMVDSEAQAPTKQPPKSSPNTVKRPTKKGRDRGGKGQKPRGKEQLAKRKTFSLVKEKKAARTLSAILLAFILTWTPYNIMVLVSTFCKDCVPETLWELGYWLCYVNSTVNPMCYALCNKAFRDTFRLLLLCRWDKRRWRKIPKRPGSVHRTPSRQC
Chain of ATP-dependent 6-phosphofructokinase (Trypanosoma brucei brucei) (O15648 whole entry, looked up): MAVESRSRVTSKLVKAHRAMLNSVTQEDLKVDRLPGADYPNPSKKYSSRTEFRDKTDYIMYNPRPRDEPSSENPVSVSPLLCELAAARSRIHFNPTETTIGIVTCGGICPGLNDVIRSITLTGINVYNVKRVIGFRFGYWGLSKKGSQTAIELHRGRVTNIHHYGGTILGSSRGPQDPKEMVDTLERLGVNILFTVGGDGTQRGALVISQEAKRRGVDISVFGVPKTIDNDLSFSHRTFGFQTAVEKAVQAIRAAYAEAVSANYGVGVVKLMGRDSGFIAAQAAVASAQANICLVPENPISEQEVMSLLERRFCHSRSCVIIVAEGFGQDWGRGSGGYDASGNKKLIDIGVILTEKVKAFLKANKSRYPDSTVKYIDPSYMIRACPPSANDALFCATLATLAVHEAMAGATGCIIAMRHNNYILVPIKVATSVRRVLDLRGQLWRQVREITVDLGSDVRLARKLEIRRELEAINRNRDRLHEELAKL
Chain of Pyruvate kinase PKM (Homo sapiens) (P14618 whole entry, looked up): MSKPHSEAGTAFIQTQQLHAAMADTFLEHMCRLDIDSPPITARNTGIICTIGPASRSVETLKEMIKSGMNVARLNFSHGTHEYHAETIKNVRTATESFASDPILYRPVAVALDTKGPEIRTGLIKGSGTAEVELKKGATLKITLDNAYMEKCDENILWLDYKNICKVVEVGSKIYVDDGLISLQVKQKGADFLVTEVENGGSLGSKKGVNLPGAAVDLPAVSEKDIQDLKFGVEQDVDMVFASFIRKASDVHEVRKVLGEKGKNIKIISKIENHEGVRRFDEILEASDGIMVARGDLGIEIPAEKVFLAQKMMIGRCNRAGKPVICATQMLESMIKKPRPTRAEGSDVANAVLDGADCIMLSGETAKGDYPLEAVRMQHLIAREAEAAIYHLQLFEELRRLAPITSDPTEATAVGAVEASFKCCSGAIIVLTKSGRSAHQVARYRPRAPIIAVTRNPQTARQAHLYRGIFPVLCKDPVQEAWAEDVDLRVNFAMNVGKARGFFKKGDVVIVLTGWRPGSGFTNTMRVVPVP
Chain of Luciferin 4-monooxygenase (Photinus pyralis) (P08659 whole entry, looked up): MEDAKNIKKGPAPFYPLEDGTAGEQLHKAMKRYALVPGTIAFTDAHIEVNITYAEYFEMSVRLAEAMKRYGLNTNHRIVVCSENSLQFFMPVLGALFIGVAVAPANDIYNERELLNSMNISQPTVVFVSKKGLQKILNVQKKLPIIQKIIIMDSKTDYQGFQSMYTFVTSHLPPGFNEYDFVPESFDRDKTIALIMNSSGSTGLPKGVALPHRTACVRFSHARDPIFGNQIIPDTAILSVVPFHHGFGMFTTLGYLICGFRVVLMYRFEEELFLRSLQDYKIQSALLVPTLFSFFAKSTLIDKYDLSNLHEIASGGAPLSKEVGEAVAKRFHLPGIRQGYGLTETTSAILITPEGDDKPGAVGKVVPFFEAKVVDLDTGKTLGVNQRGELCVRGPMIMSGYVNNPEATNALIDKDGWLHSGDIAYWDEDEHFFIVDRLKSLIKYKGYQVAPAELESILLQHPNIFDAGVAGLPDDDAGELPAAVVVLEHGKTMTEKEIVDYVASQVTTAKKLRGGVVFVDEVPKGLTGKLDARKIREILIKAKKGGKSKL
Chain of Ubiquitin carboxyl-terminal hydrolase 1 (Homo sapiens) (O94782 whole entry, looked up): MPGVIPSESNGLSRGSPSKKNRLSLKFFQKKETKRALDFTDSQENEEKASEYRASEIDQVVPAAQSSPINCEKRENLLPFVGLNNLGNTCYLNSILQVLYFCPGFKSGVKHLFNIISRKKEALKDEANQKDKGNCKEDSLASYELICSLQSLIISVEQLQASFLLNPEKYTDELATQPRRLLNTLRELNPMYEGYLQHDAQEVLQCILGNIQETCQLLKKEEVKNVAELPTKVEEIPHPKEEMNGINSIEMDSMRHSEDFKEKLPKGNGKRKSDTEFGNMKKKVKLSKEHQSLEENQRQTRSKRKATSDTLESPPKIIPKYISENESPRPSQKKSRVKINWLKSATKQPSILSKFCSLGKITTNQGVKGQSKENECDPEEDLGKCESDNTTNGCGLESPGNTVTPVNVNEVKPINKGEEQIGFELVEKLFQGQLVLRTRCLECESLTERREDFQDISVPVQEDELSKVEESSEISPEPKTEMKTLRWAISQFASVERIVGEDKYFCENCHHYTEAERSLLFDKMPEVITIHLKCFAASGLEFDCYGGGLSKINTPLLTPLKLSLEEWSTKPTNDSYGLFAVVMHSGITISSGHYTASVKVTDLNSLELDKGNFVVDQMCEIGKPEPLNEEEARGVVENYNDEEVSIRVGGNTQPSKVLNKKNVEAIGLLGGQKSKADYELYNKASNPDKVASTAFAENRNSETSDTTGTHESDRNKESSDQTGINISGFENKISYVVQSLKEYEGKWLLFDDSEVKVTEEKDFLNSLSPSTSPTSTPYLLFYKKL
Chain of Alpha-galactosidase A (Homo sapiens) (P06280 whole entry, looked up): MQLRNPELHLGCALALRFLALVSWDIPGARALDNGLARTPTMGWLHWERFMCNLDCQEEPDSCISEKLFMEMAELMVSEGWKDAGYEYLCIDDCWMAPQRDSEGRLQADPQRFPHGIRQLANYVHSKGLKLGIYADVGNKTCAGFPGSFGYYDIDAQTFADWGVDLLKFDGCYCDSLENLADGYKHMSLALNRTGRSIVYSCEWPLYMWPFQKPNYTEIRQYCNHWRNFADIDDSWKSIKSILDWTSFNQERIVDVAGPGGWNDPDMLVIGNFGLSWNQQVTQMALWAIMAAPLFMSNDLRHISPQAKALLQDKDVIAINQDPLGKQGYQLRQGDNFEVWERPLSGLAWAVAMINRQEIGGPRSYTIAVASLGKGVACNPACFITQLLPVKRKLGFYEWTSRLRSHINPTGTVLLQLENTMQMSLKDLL

C[C@@H](Cc1ccc(O)cc1)NC[C@@H](O)c1cc(O)cc(O)c1
inactive: activity change, negative = inhibition ([1]; at 17.2 µM (top of the series)) -20.6% | activity change, negative = inhibition ([1]; at 38 µM (top of the series)) -23% | activity change, negative = inhibition ([2]; at 17.2 µM (top of the series)) -2.14% | activity change, negative = inhibition ([2]; at 38 µM (top of the series)) -6.03% | activity, negative = inhibition ([3]; at 17.2 µM (top of the series)) -8.37% | activity, negative = inhibition ([3]; at 38 µM (top of the series)) -28.1% | Potency [4] > 46 µM and > 20.6 µM | Potency [5] > 46 µM and > 20.6 µM | Potency [6] | outcome [7] | outcome [8] | Potency [9] | Potency [10] | outcome [11] | outcome [12] | outcome [13] | outcome [14] | outcome [15] | Potency [16] | outcome [17] | outcome [18] | outcome [19] | outcome [20] | Potency (3D7) | Potency (7G8) | Potency (AA1029) | Potency (AS120) | Potency (ATS189) | Potency (ATS95) | Potency (C2A) | Potency (CP185) | Potency (CP191) | Potency (CP192) | Potency (CP194) | Potency (CP201) | Potency (CP203) | Potency (CP211) | Potency (CP215) | Potency (CP217) | Potency (CP237) | Potency (CP238)
